Reference: PubChem BioAssay (EPA / NIEHS)
Several values for one entry are separate records, joined by “and”; a condition that tells them apart may be missing. Identical values can stand only once. Results filed as inconclusive are left out. The source holds several records for some structures; these can differ, active in one and inactive in another. Activity calls are given as the source filed them. The calls were made as follows, unless noted: active = hit-call score of the fitted dose curve at least 0.9, where 1 is the maximum; inactive = score below 0.9.

What was measured:
[1] = CCTE_Shafer_MEA_acute_AB: CCTE's Alamar Blue Assay for Cytotoxicity in the Neural Acute Assay, Shafer Lab (AID 2284069; active = hit-call score of the fitted dose curve at least 0.9, where 1 is the maximum;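 also: active compounds lower the viability signal compared with DMSO wells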)
How it was run: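 Resazurin reduction (CellTiter Blue, 1:6 in fresh medium) read at ex 544/em 590 nm marks viability loss relative to DMSO. Cells: primary rat cortical neuron networks on microelectrode arrays, treated after baseline recording at 13 or 15 days in vitro.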

[2] = CCTE_Shafer_MEA_dev_active_electrodes_number: CCTE's Neural Network Formation Assay for Number of Active Electrodes, Shafer Lab (AID 2284040; active = hit-call score of the fitted dose curve at least 0.9, where 1 is the maximum;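 as to AC50: potency for loss of active electrodes versus DMSO so lower counts are hits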)
How it was run: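 Rat cortical primary cultures, 1.5 x 10^5 cells/well, PEI-coated MEA, laminin drop. Continuous exposure DIV 0–12; full media/compound change DIV 5, 9. Readout: electrodes with mean firing ≥5 spikes/min; AUC across days; loss vs DMSO.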

[3] = CCTE_Shafer_MEA_dev_burst_rate: CCTE's Neural Network Formation Assay for Burst Rate, Shafer Lab (AID 2284042);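 as to AC50: potency for loss of burst rate below DMSO control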
How it was run: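 Exposure ran continuously over 12 days of network development in rat cortical cultures, with compound refreshed during full media changes on DIV 5 and 9. Single-electrode bursts per recording time, well-mean over active electrodes, trapezoidal AUC across days 5–12, fitted downward relative to DMSO.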

[4] = CCTE_Shafer_MEA_dev_bursting_electrodes_number: CCTE's Neural Network Formation Assay for Number of Bursting Electrodes, Shafer Lab (AID 2284043; active = hit-call score of the fitted dose curve at least 0.9, where 1 is the maximum;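 as to AC50: potency is for loss of bursting electrodes relative to DMSO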)
How it was run: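 Primary rat cortical neurons plated on 16-electrode MEA wells, exposed from day 0 with compound renewed at DIV 5 and 9. Electrodes bursting ≥1 burst per 2 min counted on days 5, 7, 9 and 12; trapezoidal AUC across days, fitted for loss versus DMSO.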

[5] = CCTE_Shafer_MEA_dev_per_burst_interspike_interval: CCTE's Neural Network Formation Assay for Burst Interspike Interval, Shafer Lab (AID 2284044);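 also: mean spike spacing inside bursts as AUC over recordings on days 5 7 9 12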;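 as to AC50: potency for a decrease of within-burst interspike interval below DMSO level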
How it was run: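 Neurons from rat cortex plated onto PEI-coated MEA wells with laminin […] at 1.5 x 10^5 cells/well, then treated from day 0. Media and compound fully replaced on DIV 5 and 9. Extracellular spontaneous firing recorded four times; interspike interval per burst summarised as AUC.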

[6] = CCTE_Shafer_MEA_dev_burst_duration_mean: CCTE's Neural Network Formation Assay for Mean Burst Duration, Shafer Lab (AID 2284045);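 as to AC50: curve fitted for loss meaning shorter burst duration than DMSO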
How it was run: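 Primary rat cortical neurons on 48-well 16-electrode MEA plates, exposed from day 0 with renewal at DIV 5 and 9; spontaneous activity recorded on days 5, 7, 9, 12. Well-mean burst duration across bursting electrodes, collapsed as trapezoidal AUC; DMSO baseline.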

[7] = CCTE_Shafer_MEA_dev_interburst_interval_mean: CCTE's Neural Network Formation Assay for Mean Interburst Interval, Shafer Lab (AID 2284046);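 also: well-mean interburst interval of bursting electrodes as AUC over four recording days; curve fitted for decrease in interburst interval relative to DMSO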
How it was run: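 Primary rat cortical neurons on PEI-coated 48-well MEA plates (laminin added with cells at plating) (16 electrodes/well), exposed from plating day 0 with renewal at DIV 5 and 9. Mean inter-burst interval averaged over bursting electrodes, AUC across days 5, 7, 9, 12; DMSO baseline.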

[8] = CCTE_Shafer_MEA_dev_inter_network_spike_interval_mean: CCTE's Neural Network Formation Assay for Mean Inter-network Spike Interval, Shafer Lab (AID 2284047);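 as to AC50: potency for a decrease in mean inter-network spike interval below DMSO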
How it was run: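 Mean time between consecutive network-spike peaks, recorded extracellularly (adaptive spike detection) on DIV 5, 7, 9 and 12, summarized as trapezoidal AUC. Rat cortical cultures on MEAs dosed continuously days 0–12, re-dosed at feeds; loss-of-signal fit relative to DMSO.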

[9] = CCTE_Shafer_MEA_dev_network_spike_number: CCTE's Neural Network Formation Assay for Number of Network Spikes, Shafer Lab (AID 2284048);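 as to AC50: fit as a loss of signal meaning fewer network spikes than DMSO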
How it was run: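 Primary rat cortical neurons on PEI/laminin 48-well MEA plates, dosed from plating day 0 for 12 days, renewed at DIV 5 and 9. Network spike counts recorded DIV 5, 7, 9, 12, collapsed as trapezoidal AUC; DMSO baseline.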

[10] = CCTE_Shafer_MEA_dev_per_network_spike_spike_number_mean: CCTE's Neural Network Formation Assay for Mean Number of Spikes in a Network Spike, Shafer Lab (AID 2284053);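 as to AC50: fitted as decrease in spikes per network spike relative to DMSO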
How it was run: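 Mean spike count within each network spike, taken in a 0.05 s window at its peak, was recorded on days 5, 7, 9 and 12 and integrated as trapezoidal area under the curve. Rat cortical cultures on MEA plates received continuous compound from day 0, refreshed at medium changes on DIV 5 and 9.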

[11] = CCTE_Shafer_MEA_dev_per_network_spike_spike_percent: CCTE's Neural Network Formation Assay for Percent of Spikes in a Network Spike, Shafer Lab (AID 2284054)
How it was run: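 Rat primary cortical neurons were grown on 48-well MEA plates (16 electrodes/well), exposed from plating day 0 through day 12, with treatment renewed on DIV 5 and 9. Percent of spikes within 0.05 s network-spike peaks was measured, summarised as AUC across days 5, 7, 9, 12.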

[12] = CCTE_Shafer_MEA_dev_LDH: CCTE's Lactate Dehydrogenase Assay for Cytotoxicity in the Neural Network Formation Assay, Shafer Lab (AID 2284068; active = hit-call score of the fitted dose curve at least 0.9, where 1 is the maximum;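 also: exposure for twelve days from plating with re-dosing on DIV 5 and 9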)
How it was run: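 Primary rat cortical neurons were cultured on PEI-coated MEA plates and exposed from plating through day 12, with compound renewed at medium changes on DIV 5 and 9. LDH activity was read spectrophotometrically; loss of signal versus DMSO indicates reduced viability.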

[13] = target: Estrogen receptor (Homo sapiens) (UniProt P03372); test: CCTE_Deisenroth_AIME_384WELL_LUC_Inactive: CCTE's 384-well Estrogen Receptor Transactivation Assay without AIME metabolic competence (ERTA luciferase; metabolism negative), Deisenroth Lab (AID 2284038; active = hit-call score of the fitted dose curve at least 0.9, where 1 is the maximum;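 also: VM7Luc4E2 breast cells given medium preincubated 2 h with S9-free microspheres; hits raise estrogen receptor luciferase signal so potencies reflect agonists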)
How it was run: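 Chemicals (10-point series, 0.002 - 200 uM) were incubated 2 hours with alginate-water microsphere lids lacking S9, then the conditioned medium was transferred to VM7Luc4E2 breast cells for 24 hour. Luciferase induction was read by bioluminescence, fitted upward relative to 17beta-estradiol.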

[14] = target: Estrogen receptor (Homo sapiens) (UniProt P03372); test: CCTE_Deisenroth_AIME_384WELL_LUC_Shift: CCTE's 384-well Estrogen Receptor Transactivation Assay with AIME metabolic competence data shift (ERTA luciferase; difference in metabolism positive and negative), Deisenroth Lab (AID 2284041);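 also: shift is response with S9 minus without S9 so positive means metabolism raised ER signal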
How it was run: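 Chemicals (0.002–200 uM, 10 points) pre-incubated 2 h with alginate-encapsulated induced male Sprague Dawley rat liver S9 or S9-free, then medium applied 24 h to VM7Luc4E2 cells; luciferase. Endpoint is per-concentration difference, S9-positive minus negative.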

[15] = UKN5_HCS_SBAD2_cell_viability: Viability Assessment in the University of Konstanz (UKN) Leist Lab Neurite Outgrowth Assay in human iPSC-derived immature Dorsal Root Ganglia Neurons (UKN5) (AID 2284056)
How it was run: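 iPSC-derived immature peripheral neurons (SBAD2) seeded on Matrigel with CHIR99021, SU5402 and DAPT, dosed 1 h later for 24 h. Viability from Hoechst H-33342 and calcein-AM live staining, high-content imaging; bidirectional fit versus DMSO.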

[16] = UKN5_HCS_SBAD2_neurite_outgrowth: University of Konstanz (UKN) Leist Lab Neurite Outgrowth Assay in human iPSC-derived immature Dorsal Root Ganglia Neurons (UKN5) (AID 2284070); settings: actives raise or lower the signal
How it was run: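 SBAD2 neurons, 24 h compound treatment, calcein-AM neurite area via HCS imaging; DMSO baseline, gain or loss of signal.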

DIO2 (gene 1734) = test: CCTE_GLTED_hDIO2: CCTE's human Deiodinase 2 (DIO2) Inhibition Assay, Great Lakes Toxicology and Ecology Division (GLTED) Lab (AID 2284050; active = hit-call score of the fitted dose curve at least 0.9, where 1 is the maximum)
How it was run: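 In this cell-free test, chemicals are exposed to human deiodinase type 2 for 3 hours. Released iodide is determined spectrophotometrically via the Sandell-Kolthoff method, and signal loss relative to DMSO is fitted.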

DIO3 (gene 1735) = test: CCTE_GLTED_hDIO3: CCTE's human Deiodinase 3 (DIO3) Inhibition Assay, Great Lakes Toxicology and Ecology Division (GLTED) Lab (AID 2284055; active = hit-call score of the fitted dose curve at least 0.9, where 1 is the maximum;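 also: potency is for inhibition seen as loss of released iodide signal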)
How it was run: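 Enzyme activity is tracked as iodide release from substrate by recombinant human DIO3 over 3 h with chemical present. A second Sandell-Kolthoff step converts iodide to an absorbance signal, fitted relative to DMSO.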

Measured: AC50

Sequence of Estrogen receptor (Homo sapiens) (P03372 whole entry, looked up): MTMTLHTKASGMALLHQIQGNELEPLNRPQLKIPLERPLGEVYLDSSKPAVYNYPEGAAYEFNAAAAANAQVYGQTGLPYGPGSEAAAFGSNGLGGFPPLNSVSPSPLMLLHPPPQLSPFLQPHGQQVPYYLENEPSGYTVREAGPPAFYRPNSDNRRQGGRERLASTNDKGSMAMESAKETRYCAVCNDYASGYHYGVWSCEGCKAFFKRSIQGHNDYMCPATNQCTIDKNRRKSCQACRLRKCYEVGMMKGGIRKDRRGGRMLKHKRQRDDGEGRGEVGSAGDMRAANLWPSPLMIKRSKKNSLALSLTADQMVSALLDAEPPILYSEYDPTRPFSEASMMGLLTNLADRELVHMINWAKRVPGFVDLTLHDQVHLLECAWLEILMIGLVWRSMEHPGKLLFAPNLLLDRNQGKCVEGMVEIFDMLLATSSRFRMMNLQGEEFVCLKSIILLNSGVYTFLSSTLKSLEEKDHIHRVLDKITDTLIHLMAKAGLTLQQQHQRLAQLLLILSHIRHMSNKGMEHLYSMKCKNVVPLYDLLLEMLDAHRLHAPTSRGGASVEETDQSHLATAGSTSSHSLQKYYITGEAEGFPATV

Cn1c(-c2ccccc2)cc(-c2ccccc2)[n+]1C
inactive: [1]

CC1(C)C(C(=O)OC(C#N)c2cccc(Oc3ccccc3)c2)C1(C)C (stereo not drawn)
active: [2] 19 µM | [4] 15.4 µM | [5] 18.5 µM | [8] 2.56 µM | [9] 515 nM | [10] 10 µM | [11] 4.54 µM | [12] 17.8 µM
inactive: [3] | [6] | [7]

COC(=O)NS(=O)(=O)c1ccc(N)cc1
inactive: [13] | [14]

Clc1nc(Cl)nc(Nc2ccccc2Cl)n1
inactive: [1]

CC1(C)CCC(=Cc2ccc(Cl)cc2)C1(O)Cn1cncn1 (stereo not drawn)
inactive: [1]

CCOP(=O)(OCC)Oc1nc(Cl)c(Cl)cc1Cl
active: [2] 904 nM and 8.09 µM | [4] 852 nM and 6.59 µM | [9] 2980 nM | [10] 3.09 µM and 15 µM | [11] 7.07 µM | [15] 18.3 µM | [12] 610 nM and 413 nM | [16] 14.6 µM
inactive: [13] | [2] | [14] | [3] | [5] | [6] | [7] | [8] | [9] | [10] | [11] | [12] | [1]

CCN(CC)c1nc(C)cc(OP(=S)(OC)OC)n1
inactive: [3] | [5] | [6] | [8] | [9]
active: [2] 33 µM | [4] 30.5 µM | [7] 88.6 µM | DIO2 (gene 1734) 31.1 µM | [10] 29.5 µM | [11] 28 µM | DIO3 (gene 1735) 25.3 µM | [12] 29.2 µM

N#CN=C1SCCN1Cc1ccc(Cl)nc1
inactive: [2] | [3] | [4] | [5] | [6] | [7] | [8] | [9] | [10] | [11] | [12] | [1]

Cc1cc(C)nc(Nc2ccccc2)n1
inactive: [13] | [14]

CN/C(=N\[N+](=O)[O-])NCc1cnc(Cl)s1
inactive: [2] | [3] | [4] | [5] | [6] | [7] | [8] | [9] | [10] | [11] | [12]

CC(C)N1C(=O)c2ccccc2NS1(=O)=O
inactive: [13] | [14]

Nc1cnn(-c2ccccc2)c(=O)c1Cl
inactive: [13] | [14]

CC(C)C1(C)N=C(c2ncccc2C(=O)O)NC1=O (stereo not drawn)
inactive: [1]

CC1(C)CON(Cc2ccccc2Cl)C1=O
active: [13] 73.1 µM | [14] 37.7 µM

Nc1c(Cl)c(F)nc(OCC(=O)O)c1Cl
inactive: [1]

CNC(=O)N(C)c1nnc(C(C)(C)C)s1
inactive: [13] | [14]

CCNC(=O)NC(=O)C(C#N)=NOC
inactive: [2] | [3] | [4] | [5] | [6] | [7] | [8] | [9] | [10] | [11] | [12]

CC(C)(C)C(=O)C(Oc1ccc(Cl)cc1)n1cncn1 (stereo not drawn)
inactive: [3] | [5] | [6] | [7] | [8] | [9]
active: [2] 38.7 µM | [4] 39.6 µM | [10] 35.5 µM | [11] 45.9 µM | [12] 37.5 µM

CCOc1nc(C(Cl)(Cl)Cl)ns1
inactive: [13] | [14]

Cc1c(COC(=O)[C@@H]2[C@H](/C=C(\Cl)C(F)(F)F)C2(C)C)cccc1-c1ccccc1
active: [2] 2.84 µM and 3.36 µM | [3] 768 nM and 2.7 µM | [4] 1.56 µM and 1.65 µM | [5] 3.23 µM and 3.43 µM | [6] 2.29 µM and 1.75 µM | [7] 2.8 µM and 2.26 µM | [8] 2.3 µM | [9] 91.2 nM and 495 nM | [10] 665 nM and 864 nM | [11] 440 nM and 649 nM | [12] 17.5 µM and 11.2 µM
inactive: [8]

Clc1cccc(C(Cl)(Cl)Cl)n1
inactive: [13] | [14]
